L3MBTL1 block – qHTS Assay for the Inhibitors of L3MBTL1; Lethal(3)malignant brain tumor-like protein 1 (Homo sapiens), Q9Y468; AlphaScreen L3MBTL1–H3K9me1 peptide binding; Potency, µM (titrated, usually from 57.1 µM), for inactives: at the top dose activity, negative = inhibition, hits mostly inhibitors; 0.66% of 230,000 active; AID 485360, 2010; note: potency is the fitted concentration of half-maximal effect; % is set by controls: 0 for no effect and ±100 for the full control effect; nearly all actives have a fitted effect of over 60% in size
Target sequence (Q9Y468 whole entry, looked up): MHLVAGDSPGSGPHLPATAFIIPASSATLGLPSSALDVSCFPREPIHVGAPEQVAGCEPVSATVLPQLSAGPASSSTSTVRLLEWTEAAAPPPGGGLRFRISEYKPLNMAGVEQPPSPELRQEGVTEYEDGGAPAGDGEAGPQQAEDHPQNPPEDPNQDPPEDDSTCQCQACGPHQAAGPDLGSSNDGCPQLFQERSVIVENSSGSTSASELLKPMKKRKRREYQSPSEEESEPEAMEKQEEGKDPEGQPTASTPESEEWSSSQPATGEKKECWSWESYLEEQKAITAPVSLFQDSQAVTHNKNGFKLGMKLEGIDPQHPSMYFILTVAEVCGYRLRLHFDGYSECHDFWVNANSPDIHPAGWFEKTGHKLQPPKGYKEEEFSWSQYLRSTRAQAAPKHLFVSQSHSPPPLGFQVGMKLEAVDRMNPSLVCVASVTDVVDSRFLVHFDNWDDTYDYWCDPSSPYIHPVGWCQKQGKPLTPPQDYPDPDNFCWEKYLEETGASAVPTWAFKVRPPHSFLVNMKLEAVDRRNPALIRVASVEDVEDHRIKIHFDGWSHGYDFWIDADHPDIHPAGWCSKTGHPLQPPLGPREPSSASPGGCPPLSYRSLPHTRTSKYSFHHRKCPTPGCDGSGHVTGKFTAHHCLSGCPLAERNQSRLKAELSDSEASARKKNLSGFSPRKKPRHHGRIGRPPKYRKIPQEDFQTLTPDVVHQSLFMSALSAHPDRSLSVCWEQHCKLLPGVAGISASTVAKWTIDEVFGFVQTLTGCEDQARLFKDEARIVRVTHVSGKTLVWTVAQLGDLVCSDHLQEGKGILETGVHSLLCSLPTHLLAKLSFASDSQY
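Displacement of a biotinylated histone H3(1-15) peptide monomethylated at Lys9 (75 nM) from L3MBTL1 (50 nM) was measured by AlphaScreen after a 30 min room-temperature compound incubation; cefsulodin titration served as intraplate control.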
JMJD2A Tudor – qHTS Assay for Inhibitors of JMJD2A-Tudor Domain; AlphaScreen JMJD2A-Tudor / H3K4me3 peptide binding; AID 504339, 2011; 4.4% of 390,000 active; Potency, µM (titrated, usually from 114 µM), for inactives: at the top dose activity change, negative = inhibition, actives largely listed as inhibitors; Lysine-specific demethylase 4A (Homo sapiens), O75164; note: potency is the fitted concentration of half-maximal effect; % is set by controls: 0 for no effect and ±100 for the full control effect; nearly all actives have a fitted effect of over 50% in size
BAZ2B block – qHTS Assay for Inhibitors of BAZ2B; 4.4% of 360,000 active; Potency, µM (titrated, usually from 114 µM), without a hit: at the top dose activity change, negative = inhibition, usual class: inhibitors; AlphaScreen BAZ2B-H3K14Ac peptide displacement; Bromodomain adjacent to zinc finger domain protein 2B (Homo sapiens), Q9UIF8; AID 504333, 2011; note: potency is the fitted concentration of half-maximal effect; % is set by controls: 0 for no effect and ±100 for the full control effect; nearly all actives have a fitted effect of over 60% in size
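AlphaScreen luminescence quantifies BAZ2B engagement of H3K14Ac peptide; the protein and biotinylated peptide are both at 50 nM final, buffer PBS pH 7.4 with 0.01% Tween-20, all steps at room temperature.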
HP1b chromo inh – HTS for Inhibitors of HP1-beta Chromodomain Interactions with Methylated Histone Tails | Chromobox protein homolog 1 (Homo sapiens), P83916 | AlphaScreen HP1-beta / biotin-H3K9me3 peptide binding | Potency, µM (highest dose often 114 µM), for inactives: at the top dose activity change, negative = inhibition, actives largely listed as inhibitors | 0.56% of 390,000 active | AID 540317, 2011; note: potency is the fitted concentration of half-maximal effect; nearly all actives have a fitted effect of over 70% in size
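AlphaScreen: HP1-beta (50 nM) preformed 30 min with biotin-H3(1-18)K9me3 peptide (50 nM) in PBS pH 7.4, 0.01% Tween-20. Compound added for 30 min at RT, then streptavidin donor/nickel chelate acceptor beads (10 ug/mL) for 30 min.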
PI5P4Ka inh – qHTS for Inhibitors of phosphatidylinositol 5-phosphate 4-kinase (PI5P4K); 1.2% of 330,000 active; max response, %; PI5P4Kalpha enzyme, ADP-Glo luminescence, 60 min; active compounds read low; active = max response of -50% or lower; inconclusive = between -30% and -50%; inactive = -30% or higher; note: value at the top dose of about 77 µM; % is set by controls: 0 for no effect and ±100 for the full control effect
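PI5P4Kalpha ADP-Glo assay; 5 microM ATP final; 60 min RT reaction; HEPES pH 7.4/EGTA/CHAPS, 5% DMSO; controls lacking substrate or enzyme; luminescent end-point.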
KDM4E inh – qHTS Assay for Inhibitors of Human Jumonji Domain Containing 2E (JMJD2E); Lysine-specific demethylase 4E (Homo sapiens), B2RXH2; JMJD2E catalytic domain, FDH-coupled NADH fluorescence (FDH is formaldehyde dehydrogenase); Potency, µM (highest dose often 57.1 µM), for the others: at the top dose activity change, negative = inhibition, most hits filed as inhibitors; 1.6% of 230,000 active; active = well fitted inhibition curve with a large enough effect, not every such curve was filed as active; inconclusive = small, poorly fitted or top-dose-only effect, or another doubt; inactive = no such curve, though single readings can be large or run the other way;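 note: potency is the fitted concentration of half-maximal effect; 0% = wells with enzyme and -100% = buffer wells without enzyme; nearly all actives have a fitted effect of over 50% in size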
* marks the source's active call; other numbers are inactive results; ? = inconclusive; · = no result given; ! = not active in a repeat; [ ] = remark or other dose. Only some compounds are listed: those with a hit (about 5.7% of all), similar ones and a draw of the others. Unless noted, calls come from the whole dose curve; as a rule, active = well fitted inhibition curve with a large enough effect; inconclusive = small, poorly fitted or top-dose-only effect; inactive = no such curve, though single readings can be large or run the other way.

SMILES | L3MBTL1 block | JMJD2A Tudor | BAZ2B block | HP1b chromo inh | PI5P4Ka inh | KDM4E inh
Cc1ccc(S(=O)(=O)NNC(=O)c2snnc2C)cc1 | · | 79µM* | 2% | 9% | 1 | -4%
Cc1ccc(C(=O)N/C(=C/c2ccco2)C(=O)Nc2cccc(C(=O)O)c2)cc1 | · | 79µM* | 22% | 2% | -53* | ·
Cc1onc(-c2ccccc2)c1C(=O)NC(=S)NNC(=O)c1ccc(O)cc1O | -21% | 79µM* | 22µM* | -15% | -18 | 11µM*
COc1ccccc1/C=C/CN1CC(C)OC(C)C1 (stereo unspecified) | -5% | 3.2µM* | 45µM* | ? | · | -29%
COc1cc(/C=C2\SC(=O)N(CC(=O)Nc3cccc(C)c3)C2=O)cc([N+](=O)[O-])c1O | · | 18µM* | 40µM* | 28µM* | -92* | -2%
Cc1ccc(C)c(N2CCN(CCCc3ccccc3)CC2)c1 | -4% | -13% | -5% | 49% | 10 | ·
CCCNc1ncnc2c1c(-c1ccccc1)cn2-c1ccccc1 | · | -28% | 2% | 31% | · | ·
Cc1ccc2c(c1)c1c(n2CC(O)CNC(C)(C)C)CCCC1 (stereo unspecified) | -7% | 45µM* | 45µM* | -12% | -2 | -2%
O=C(c1ccco1)N1CCN(CC(=O)N2c3ccccc3CCc3ccccc32)CC1 | · | 1µM* | 18µM* | 14µM* | -6 | ?
COCCCN(Cc1ccco1)C(=O)c1cc2c(s1)-c1ccccc1OC2 | · | 48% | 89% | 87% | · | ·
CSc1nc2c(c(=O)n1Cc1ccccc1)SC(C)C2 (stereo unspecified) | -3% | -20% | -34% | 11% | · | 0%
Fc1ccc(COc2ccccc2C(=S)N2CCCC2)cc1 | -7% | 79µM* | -7% | ? | -25 | -6%
c1ccc(-c2nc3ccccn3c2NC2CCCC2)nc1 | ? | ? | 50µM* | -10% | 4 | 7%
COc1nc(NCCc2ccc(OC)c(OC)c2)nc(Nc2ccccc2)n1 | -21% | -33% | ? | -8% | 9 | ·
COC(=O)C1=C(C(=O)OC)[C@@H]2N(C)c3ccc(OC)cc3[C@@]23C[C@@H](C(=O)OC)N(C(=O)c2cc(C)oc2C)C3=N1 | · | 45µM* | · | ? | 5 | -1%[11.4 µM]
CCc1c(C)nc2nncn2c1Nc1ccc(C)c(F)c1 | · | -14% | 1% | 33% | · | ·
O=C(NC(=S)NNC(=O)c1ccccc1O)c1ccc(F)cc1 | -30% | 56µM* | ? | 9% | 3 | ·
O=c1c(=O)n(O)c2ccccc2n1O | 5% | 50µM* | 40µM* | 7% | · | ?
CC(C)C[C@@H](NC(=O)C1CCC(CNC(=O)[C@H](Cc2ccccc2)NC(=O)OC(C)(C)C)CC1)C(=O)O (stereo partly specified) | · | 28µM* | 2% | 11% | 2 | ·
O=C(NCCC1=CCCCC1)c1ccc2c(c1)N(Cc1ccc(Cl)cc1)C(=O)c1ccccc1S2(=O)=O | · | -12% | -17% | 12% | · | ·
CCOC(=O)C1(C)C(C(=O)OC)=C(c2ccc(OC)cc2)c2ccccc2N1C(=O)OC (stereo unspecified) | -15% | -21% | · | 48% | -20 | ·
O=C(/C=C/c1ccco1)NCCc1ccccc1 | · | -17% | -9% | 1% | -18 | -14%
CCOc1cc(/C=C2\NC(=S)N(C)C2=O)ccc1OCc1ccc(C(=O)O)cc1 | · | ? | 71µM* | 25% | -5 | ·
CCc1ccccc1OCCCN1CCCC1 | ? | -89% | ? | -15% | 7 | ·
COC(=O)C1Sc2[nH]c(=O)sc2C2c3ccccc3OC(=O)C12 (stereo unspecified) | -7% | -16% | -7% | 10% | -3 | 2%
SMILES | L3MBTL1 block | JMJD2A Tudor | BAZ2B block | HP1b chromo inh | PI5P4Ka inh | KDM4E inh
CCOC(=O)c1c(N)sn(-c2ccccc2C)c1=S | -2% | 56µM* | ? | -71% | ? | -18%
COc1cc(NCc2ccccc2)c2ncn(Cc3ccccc3)c2c1 | ? | 25µM* | · | ? | -1 | ·
Cc1ccc(-n2nc(-c3ccco3)cc2C(=O)O)cc1 | · | -2%[11.4 µM] | 79µM* | 5% | -51* | ?
COc1ccc(C(=O)/C=C(\C)Nc2ccc(NC(C)=O)cc2)cc1 | 1% | ? | 79µM* | -13% | · | -17%
COc1cccc(C(=O)NCCc2csc3nc(-c4ccccc4F)nn23)c1OC | · | -10% | 1% | 26%[57 µM] | · | ·
Nc1nc(CN2CCN(c3ccc(F)cc3)CC2)nc(N2CCCc3ccccc32)n1 | -17% | 50µM* | -64% | -9% | · | -4%
Cc1ccc(OCC(O)CNC2CCCC2)c(C)c1 (stereo unspecified) | 5% | -18% | 2% | 13% | 1 | ·
C#CCn1c(=NC(=O)c2ccc(S(=O)(=O)N3CCc4ccccc4C3)cc2)sc2cc(S(N)(=O)=O)ccc21 | 7% | -16% | -1% | 2% | ? | 6.3µM*
O=C1NC(=O)/C(=C\c2ccc(Cl)nc2)S1 | · | ? | ? | 22% | ? | 5%
C#CCOCCOCCOCCNc1nc(N2CCN(C(=O)[C@H](CCCCN)n3cc(C(N)[C@H](C)CC)nn3)CC2)nc(N2CCN(C(=O)[C@H](CCC(=O)O)n3cc(C(N)[C@H](C)CC)nn3)CC2)n1 (stereo partly specified) | -10% | 50µM* | 79µM* | 44% | -4 | -13%
Cc1cc(C(=O)Nc2ncn[nH]2)ccc1[N+](=O)[O-] | -5% | -24% | 50µM* | 54% | 0 | -4%
CC(C)NCCOCCOc1ccccc1F | · | 1.8µM* | 50µM* | ? | 3 | ?
CCSC1=NC(=O)/C(=C2/C=Cc3ccccc3N2CC)S1 | · | 28µM* | 7.1µM* | ? | -2 | -5%
N#C/C(=N/Nc1ccc([N+](=O)[O-])cc1)C(=N)N1CCCCC1 | · | 56µM* | 35µM* | ? | -4 | 3%
O=C(CSc1ccc(-c2cccc([N+](=O)[O-])c2)nn1)NCc1ccccc1 | 10% | -13% | -5% | 1% | -4 | -4%
COc1cc(/C=C2\C(=N)N3N=C(S(=O)(=O)CC(C)C)SC3=NC2=O)ccc1OC(=O)c1ccco1 | · | · | -32% | · | · | ·
COc1ccc(/C=C2\SC(=S)NC2=O)cc1OS(=O)(=O)c1ccc(NC(C)=O)cc1 | · | -35% | -38% | -14% | -88* | -3%
CCOC(=O)[C@]12CCCC=C1N(Cc1ccco1)C(=O)[C@H](CC(=O)N1CCN(C(=O)c3ccco3)CC1)C2 | · | · | · | · | 2 | ·

Source: PubChem BioAssay (National Center for Advancing Translational Sciences (NCATS))
